Bioassay records as filed in PubChem BioAssay.
HSF1 inh – HSF1 inhibitors in luciferase reporter cells, primary screen, cell-based, NIH3T3, luminescence; NIH3T3-HGL HSE-luciferase, MG132-induced, luminescence 8 h; hits give low values; activity change, negative = inhibition, % at 7.5 µM (by protocol); hit rate 0.77% among 300,000;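 active = more than half of replicate wells show activity change below -50%, luminescence cut by over half; inconclusive = some wells, but at most half, below -50%; inactive = no replicate well below -50%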;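 note: luciferase reports HSF-1 transcriptional activity via heat shock element; 0% = median of DMSO wells and -100% = zero luminescence signal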
LGR2 antag – inhibitors of bursicon-induced LGR2 CRE-luciferase signal, primary screen, cell-based, HEK293, CRE-luciferase reporter, bursicon stimulation. Drosophila bursicon receptor LGR2 (rickets). bursicon-stimulated, 4 h. inhibition, % at 9.99 µM. hit rate 0.35% among 380,000;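 active = drop in luminescence signal, shown as inhibition above about 50% in the replicate tests, limit read from the data, passing the limit was not always enough; inconclusive = probably only some replicates passing the limit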;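 note: agonist challenge used bursicon conditioned medium at about half maximal strength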
EBV LMP1 NFkB – EBV LMP1-driven NF-kappaB luciferase reporter inhibitors, primary screen, cell-based, luminescence, single point. inhibition, % at 12.5 µM. LMP1-induced NF-kappaB luciferase reporter cells. hit rate 0.69% among 350,000. AID 504558, 2011; in the data active = inhibition above about 41%; inconclusive = no clear call, values can overlap the other calls;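 note: 0% = neutral control wells and 100% = reference inhibitor control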
TROY signal inh – inhibitors of TROY-driven NF-kB signaling, primary screen, Q293 LMP1-TROYcd cells, NF-kB luciferase, uHTS. Q293 LMP1-TROYcd NF-kB luciferase reporter, 4 h. hit rate 0.98% among 360,000. inhibition, % at 10 µM;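 active = compounds whose plate-normalised and pattern-corrected inhibition of the luciferase reporter signal at the single screening dose is 50% or more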
HSF-1 act – HSF-1 activators, primary screen, NIH3T3-HGL cells, MG132 stress, luminescence, single point; NIH3T3-HGL HSF-1 luciferase reporter, 8 h; 100% = twice DMSO control signal; activation, % at 9 µM; hit rate 1.7% among 300,000; AID 504408, 2011;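 active = mean replicate activation of at least 50% with a set share of replicates each reaching 50%; inconclusive = only one of those two conditions met; inactive = mean below 50% and too few replicates reaching it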;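 note: 0% = median of the neutral control wells and 100% = twice that signal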
TWEAK Fn14 block – inhibitors of TWEAK-Fn14 signaling, primary screen, luciferase reporter cells, uHTS; inhibition, % at 10 µM; TWEAK-stimulated Fn14 reporter cells, luciferase luminescence, 8 h; hit rate 2% among 360,000; in the data active = inhibition above about 50%
* = called active by the depositor; ? = inconclusive; / = no result shown. Sampled rows, rich in hits. Any-hit rate of the full collection: about 3.6%.

SMILES	HSF1 inh	LGR2 antag	EBV LMP1 NFkB	TROY signal inh	HSF-1 act	TWEAK Fn14 block
CCN(CC)CCCNC1=C(Cl)C(=O)c2ccccc2C1=O	1	77*	5	27	16	20
CN1C(=O)c2cc(NC(=O)c3cccc(F)c3)ccc2OC[C@H]2O[C@@H](CC(=O)NCC3CC3)CC[C@H]21	/	8	/	/	/	/
O=C(O/N=C\c1ccc(N2CCCCC2)c([N+](=O)[O-])c1)c1c(F)cccc1F	3	/	2	/	7	78*
CO[C@@H]1CN(C)C(=O)c2ccc(NC(C)=O)cc2OC[C@H](C)N(C(=O)c2cccnc2)C[C@H]1C	/	-9	/	/	/	/
COc1cccc(-c2cnc3c(NC(C)=O)cc(-c4ccc(OC)c(OC)c4)cn23)c1	/	1	/	-6	/	14
O=C(Nc1ccncc1)c1ccc2c(c1)OCCO2	6	/	0	-19	-1	9
COc1ccc(S(=O)(=O)Nc2ccc3c(c2)C(=O)N([C@@H](C)CO)C[C@@H](C)[C@@H](CN(C)C(=O)Nc2c(C)noc2C)OCCCC[C@@H](C)O3)cc1	/	-7	/	/	/	/
COc1ccccc1-c1ccc2c(c1)O[C@H](CN(C)C(C)=O)[C@H](C)CN([C@@H](C)CO)S2(=O)=O	/	8	/	/	/	/
C[C@@H]1CN([C@H](C)CO)S(=O)(=O)c2ccc(-c3cccc(C#N)c3)cc2O[C@H]1CN(C)C(=O)C1CC1	/	6	/	/	/	/
CN(C)C(=O)C[C@@H]1CC[C@@H]2[C@H](COc3ccc(NC(=O)c4ccc(F)cc4)cc3C(=O)N2C)O1	/	-10	/	/	/	/
CC(C)(C)c1cc(N2CCOCC2)n2ncc(-c3ccccc3)c2n1	-1	4	-8	18	2	5
CCn1c(C(=O)OC)cc2c1ccn2-c1ccc(F)cc1	40	/	-46	-98	52*	-1
O=C(c1ccccn1)N1C[C@H]2[C@@H](c3ccccc31)[C@@H](CO)N2C(=O)C1CCCCC1	/	8	/	/	/	/
O=C(Nc1ccc2c(c1)OCCO2)C1CC1c1ccccc1 (stereo unspecified)	-8	-41	-15	-15	-19	19
CN1CCN(/N=C/c2ccc(N(C)c3ccccc3)cc2)CC1	0	3	4	-22	8	2
CO[C@H]1CN(C)C(=O)c2cc(NC(=O)C3CCCC3)ccc2OC[C@H](C)N(C)C[C@@H]1C	/	-3	/	/	/	/
C[C@@H]1CN([C@H](C)CO)C(=O)Cc2cc(NC(=O)Cc3cn(C)c4ccccc34)ccc2O[C@H]1CN(C)Cc1ccc(Cl)c(Cl)c1	/	4	/	/	/	/
CCN(CC)C(=O)c1cccc(-c2csc(C(O)c3cccc(Cl)c3)n2)c1 (stereo unspecified)	/	25	/	45	/	61*
c1ccc(OCCSc2nnnn2-c2ccccc2)cc1	46	/	-46	-31	69*	17
CCn1c2ccccc2c2cc(NC(=O)CSc3nnc(-c4cccc(OC)c4)n3N)ccc21	20	/	6	18	58*	37
Cc1nn(C(C)(C)C)c(C)c1/C=N/OC(=O)Nc1ccc(Cl)c(Cl)c1	-95*	/	47*	87*	-96	105*
CO[C@@H]1CN(C)C(=O)c2cc(NC(=O)NC(C)C)ccc2OC[C@H](C)N(C(=O)CC2CC2)C[C@H]1C	/	13	/	/	/	/
O=C(N[C@@H]1CC[C@@H](CCNS(=O)(=O)Cc2ccccc2)O[C@H]1CO)c1ccccc1F	/	-4	/	/	/	/
O=C1CCCc2cc3c(cc21)CC1(C3)Cc2cc3c(cc2C1)C(=O)CCC3	-21	34	20	61*	-36	35
Cc1ccc(N(C(=O)c2csnn2)C(C(=O)NC2CCCC2)c2ccncc2)c(C)c1 (stereo unspecified)	43	9	0	-3	61*	10
SMILES	HSF1 inh	LGR2 antag	EBV LMP1 NFkB	TROY signal inh	HSF-1 act	TWEAK Fn14 block
COc1ccc(C(=O)Nc2ccc3c(c2)OC[C@H](C)N(C(C)=O)C[C@H](C)[C@H](OC)CN(C)C3=O)cc1	/	6	/	/	/	/
CCCCn1c(NC(=O)c2ccccc2)c(C#N)c2nc3ccccc3nc21	/	/	11	68*	/	64*
CCOC(=O)C1=CC[C@@H](c2ccc([N+](=O)[O-])cc2)N(S(=O)(=O)c2ccc(C)cc2)[C@H]1c1ccccc1	/	9	/	-2	/	26
O=C(/C=C/c1c(F)cccc1Cl)Nc1ccncc1	42	-12	2	-54	69*	-18
CN(C)CC(=O)N[C@H]1CC[C@@H](CCn2cc(C3CC3)nn2)O[C@@H]1CO	/	-8	/	/	/	/
O=C(O)CSC1CC(=O)N(c2ccc(Cl)cc2)C1=O (stereo unspecified)	-6	/	5	-11	4	-15
CCCC(=O)NC(c1ccc(Cl)cc1Cl)c1ccc2cccnc2c1O (stereo unspecified)	-41	35	63*	34	-31	12
COc1cc(NC(=O)CN2C(=O)c3ccccc3S2(=O)=O)cc(OC)c1	/	-9	4	-3	/	0
O=C(COc1ccc(CO)cc1)Nc1ccc(F)cc1	9	/	-16	-34	23	1
CNc1ccccc1C(C)(C)c1cc(-c2cccc(Br)c2)no1	-5	3	-6	20	3	31
C[C@@H]1CN(C(=O)c2cc(COc3cccc(C(F)(F)F)c3)on2)C[C@H](C)O1	56	-68	-12	-78	95*	-23
CCC(C)(C)NC(=O)CN(C(=O)CCC(=O)Nc1nccs1)c1ccc2c(c1)OCCO2	-28	-1	4	52*	-34	64*
Cc1ccc(N(C(=O)Cn2nnc(-c3ccc(C)o3)n2)C(C(=O)NC2CCCC2)c2ccncc2)cc1 (stereo unspecified)	9	13	2	6	-4	56*
COc1ccc(-c2csc(NC(=O)CSc3nc(C)cs3)n2)cc1	10	/	-7	2	9	-34
CCCCCCCCN1C(=O)[C@H](CC(=O)NCC2CCCCC2)C[C@@]2(C(=O)OCC)CCCC=C12	/	0	/	51*	/	-2
CCCOC(c1ccccc1)(c1ccc(C(F)(F)F)cc1)C(Oc1nc(C)cc(C)n1)C(=O)O (stereo unspecified)	13	-1	43*	27	36	61*
CC1=Nc2ccccc2/C1=C/c1nc(-c2ccc(C)s2)oc1O	51	10	-5	1	58*	10
C[C@H](CO)N1C[C@H](C)[C@@H](CN(C)Cc2ccc3c(c2)OCCN3C)OCc2cn(nn2)CCCC1=O	/	20	/	/	/	/
Cc1ccc([N+](=O)[O-])cc1NC(=O)CSc1n[nH]c(-c2cccnc2)n1	-87*	4	-8	19	-90	9
CC(C)c1ccc(C2CC(c3ccc(Br)cc3)=NN2C(N)=S)cc1 (stereo unspecified)	48	-49	-10	-25	74*	34
CN1CCC(OC(=O)c2ccc(Cl)cc2Cl)CC1	-3	2	-6	-13	-9	-1
OC(COc1ccccc1)CN1CCCCC1 (stereo unspecified)	/	12	1	-9	/	0
COc1cc(C(=O)/C=C/c2cccnc2)c([N+](=O)[O-])cc1OC	19	64*	18	16	19	36
